Tests used:
Experiment in all cases: DAPPL (digital affinity profiling via proximity ligation, sequencing); 10 mM Tris-HCl pH 7.5, 50 mM NaCl, 1 mM DTT, 4% glycerol, room temperature, 30 min; GST-TFs on glutathione beads, 16-mer random dsDNA library, 0.1% formaldehyde crosslink after washing; high values mean tight binding
[1] = target: T1, FEV (Homo sapiens, UniProt Q99581 1-238); conditions: protein: recombinant; tags: N-terminal GST; dsDNA, one strand shown
T1 sequence: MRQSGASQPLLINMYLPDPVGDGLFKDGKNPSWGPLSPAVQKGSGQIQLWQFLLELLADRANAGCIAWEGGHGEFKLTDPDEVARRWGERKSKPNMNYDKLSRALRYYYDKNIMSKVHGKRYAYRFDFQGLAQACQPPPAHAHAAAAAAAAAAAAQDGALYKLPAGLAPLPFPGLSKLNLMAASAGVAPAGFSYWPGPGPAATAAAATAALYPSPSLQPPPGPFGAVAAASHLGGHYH
Method in brief: (§1)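 Human transcription factors were made in yeast as GST fusions, captured on glutathione beads and barcoded with DNA. With a tag-only sample included, the pool was incubated with 200 nmole of a random double-stranded 16-mer DNA library in Tris/NaCl/DTT/glycerol buffer at room temperature for 30 min, then crosslinked with 0.1% formaldehyde after washing, ligated by proximity, amplified and sequenced. For binding signal, each hexamer's read frequency for a factor is divided by its frequency for the tag-only sample.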

[2] = target: ETV5 (Homo sapiens, UniProt P41161 1-510); conditions: protein: recombinant; tags: N-terminal GST; dsDNA, one strand shown
Chain of ETV5 (P41161 whole entry): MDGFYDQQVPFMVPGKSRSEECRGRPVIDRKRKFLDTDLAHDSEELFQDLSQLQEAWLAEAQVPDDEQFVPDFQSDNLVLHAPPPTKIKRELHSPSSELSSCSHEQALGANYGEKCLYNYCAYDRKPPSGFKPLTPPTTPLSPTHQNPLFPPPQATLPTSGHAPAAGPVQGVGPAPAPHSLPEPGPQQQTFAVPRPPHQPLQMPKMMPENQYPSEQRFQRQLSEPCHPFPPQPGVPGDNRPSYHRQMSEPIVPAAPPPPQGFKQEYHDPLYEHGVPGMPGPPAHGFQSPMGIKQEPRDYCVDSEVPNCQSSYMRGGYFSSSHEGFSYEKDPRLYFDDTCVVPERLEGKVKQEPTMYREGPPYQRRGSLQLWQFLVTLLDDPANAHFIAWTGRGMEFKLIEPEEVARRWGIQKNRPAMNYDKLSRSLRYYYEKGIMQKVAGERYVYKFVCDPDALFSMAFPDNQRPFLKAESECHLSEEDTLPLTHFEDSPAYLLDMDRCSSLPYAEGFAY
Method in brief: as §1

[3] = target: HSF1 (Homo sapiens, UniProt Q00613 1-529); conditions: protein: recombinant; tags: N-terminal GST; chain copies: 3; dsDNA, one strand shown
Chain of HSF1 (Q00613 whole entry): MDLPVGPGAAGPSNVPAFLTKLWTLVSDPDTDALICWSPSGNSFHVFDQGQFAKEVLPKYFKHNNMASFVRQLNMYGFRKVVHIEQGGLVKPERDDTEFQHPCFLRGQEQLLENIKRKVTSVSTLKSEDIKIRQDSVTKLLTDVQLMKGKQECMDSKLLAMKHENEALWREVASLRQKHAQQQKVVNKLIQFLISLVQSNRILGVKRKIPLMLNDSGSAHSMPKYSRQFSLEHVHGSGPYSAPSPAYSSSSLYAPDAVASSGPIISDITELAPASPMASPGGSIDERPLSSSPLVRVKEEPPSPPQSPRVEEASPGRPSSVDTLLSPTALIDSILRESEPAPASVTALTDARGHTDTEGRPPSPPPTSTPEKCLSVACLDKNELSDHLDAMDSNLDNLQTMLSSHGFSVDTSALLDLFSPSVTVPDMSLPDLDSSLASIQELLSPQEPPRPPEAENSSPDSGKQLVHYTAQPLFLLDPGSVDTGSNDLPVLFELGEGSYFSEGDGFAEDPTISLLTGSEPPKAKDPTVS
Method in brief: as §1

[4] = target: T2, SPIC (Homo sapiens, UniProt Q8N5J4 1-248); conditions: protein: recombinant; tags: N-terminal GST; dsDNA, one strand shown
T2 sequence: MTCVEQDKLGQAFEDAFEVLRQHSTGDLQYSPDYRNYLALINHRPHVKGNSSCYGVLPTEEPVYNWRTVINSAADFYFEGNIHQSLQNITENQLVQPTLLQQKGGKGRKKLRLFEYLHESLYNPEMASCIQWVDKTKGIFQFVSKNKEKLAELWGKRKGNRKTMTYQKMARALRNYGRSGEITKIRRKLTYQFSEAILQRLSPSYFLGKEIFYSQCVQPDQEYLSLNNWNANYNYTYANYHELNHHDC
Method in brief: as §1

[5] = target: ELF4 (Homo sapiens, UniProt Q99607 1-663); conditions: protein: recombinant; tags: N-terminal GST; dsDNA, one strand shown
Chain of ELF4 (Q99607 whole entry): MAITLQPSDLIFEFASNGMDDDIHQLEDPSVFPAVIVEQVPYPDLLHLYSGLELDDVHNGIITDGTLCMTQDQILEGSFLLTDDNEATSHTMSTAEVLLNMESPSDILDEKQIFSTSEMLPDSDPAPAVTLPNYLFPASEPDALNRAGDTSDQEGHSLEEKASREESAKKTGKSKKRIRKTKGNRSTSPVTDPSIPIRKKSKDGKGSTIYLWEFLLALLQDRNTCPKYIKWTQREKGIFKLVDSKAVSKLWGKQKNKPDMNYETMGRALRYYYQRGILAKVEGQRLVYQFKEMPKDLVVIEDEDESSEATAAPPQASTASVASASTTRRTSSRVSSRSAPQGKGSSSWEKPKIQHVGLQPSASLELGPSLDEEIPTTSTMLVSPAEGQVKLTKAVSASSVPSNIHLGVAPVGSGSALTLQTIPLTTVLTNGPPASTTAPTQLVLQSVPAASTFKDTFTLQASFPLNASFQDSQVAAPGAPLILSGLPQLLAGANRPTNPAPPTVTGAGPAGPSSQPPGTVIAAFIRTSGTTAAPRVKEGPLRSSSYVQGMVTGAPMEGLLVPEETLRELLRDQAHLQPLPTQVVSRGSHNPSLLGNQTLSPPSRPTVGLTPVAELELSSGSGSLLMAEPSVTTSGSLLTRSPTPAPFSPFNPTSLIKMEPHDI
Method in brief: as §1

[6] = target: T3, ELK4 (Homo sapiens, UniProt P28324-2 1-405); conditions: protein: recombinant; tags: N-terminal GST; dsDNA, one strand shown
T3 sequence: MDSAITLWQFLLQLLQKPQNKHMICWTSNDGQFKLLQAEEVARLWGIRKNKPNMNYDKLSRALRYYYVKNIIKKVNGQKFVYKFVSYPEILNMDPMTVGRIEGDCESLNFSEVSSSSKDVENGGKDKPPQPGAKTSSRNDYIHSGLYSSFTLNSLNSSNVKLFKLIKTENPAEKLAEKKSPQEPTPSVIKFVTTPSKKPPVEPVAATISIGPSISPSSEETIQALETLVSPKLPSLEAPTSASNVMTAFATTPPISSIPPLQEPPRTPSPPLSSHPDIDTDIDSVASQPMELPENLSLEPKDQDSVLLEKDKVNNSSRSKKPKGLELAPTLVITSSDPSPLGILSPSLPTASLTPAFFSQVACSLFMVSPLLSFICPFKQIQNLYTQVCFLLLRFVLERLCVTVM
Method in brief: as §1

[7] = target: T4, ETV2 (Homo sapiens, UniProt O00321 1-342); conditions: protein: recombinant; tags: N-terminal GST; dsDNA, one strand shown
T4 sequence: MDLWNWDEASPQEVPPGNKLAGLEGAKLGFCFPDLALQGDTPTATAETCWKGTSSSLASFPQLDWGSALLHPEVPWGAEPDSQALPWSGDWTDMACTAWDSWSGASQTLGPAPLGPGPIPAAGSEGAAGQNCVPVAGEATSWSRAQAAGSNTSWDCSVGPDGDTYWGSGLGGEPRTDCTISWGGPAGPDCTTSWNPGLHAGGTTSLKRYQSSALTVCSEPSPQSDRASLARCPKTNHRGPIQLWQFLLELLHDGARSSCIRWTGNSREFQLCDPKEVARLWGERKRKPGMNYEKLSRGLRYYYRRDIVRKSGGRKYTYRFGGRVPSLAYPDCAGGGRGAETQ
Method in brief: as §1

[8] = target: T5, ELF3 (Homo sapiens, UniProt P78545 1-371); conditions: protein: recombinant; tags: N-terminal GST; dsDNA, one strand shown
T5 sequence: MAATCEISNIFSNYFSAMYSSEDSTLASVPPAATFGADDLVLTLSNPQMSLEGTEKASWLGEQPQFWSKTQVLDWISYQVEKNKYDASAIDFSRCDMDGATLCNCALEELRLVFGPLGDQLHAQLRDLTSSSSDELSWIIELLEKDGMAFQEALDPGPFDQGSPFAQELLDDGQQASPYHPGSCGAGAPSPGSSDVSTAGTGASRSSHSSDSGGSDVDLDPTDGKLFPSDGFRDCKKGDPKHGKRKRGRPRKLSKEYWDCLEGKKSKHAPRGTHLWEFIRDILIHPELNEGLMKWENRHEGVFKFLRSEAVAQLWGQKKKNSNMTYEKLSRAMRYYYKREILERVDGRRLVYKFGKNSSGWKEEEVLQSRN
Method in brief: as §1

[9] = target: CRX (Homo sapiens, UniProt O43186 1-299); conditions: protein: recombinant; tags: N-terminal GST; dsDNA, one strand shown
Chain of CRX (O43186 whole entry): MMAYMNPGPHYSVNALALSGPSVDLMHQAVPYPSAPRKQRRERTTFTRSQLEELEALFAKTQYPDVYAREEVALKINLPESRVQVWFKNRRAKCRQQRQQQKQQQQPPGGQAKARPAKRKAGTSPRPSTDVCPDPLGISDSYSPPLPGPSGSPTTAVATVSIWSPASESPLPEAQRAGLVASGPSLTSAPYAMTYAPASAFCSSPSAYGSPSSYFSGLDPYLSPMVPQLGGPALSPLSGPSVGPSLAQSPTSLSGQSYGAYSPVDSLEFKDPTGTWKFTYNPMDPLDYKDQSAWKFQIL
Method in brief: as §1

[10] = target: ETV1 (Homo sapiens, UniProt P50549 1-477); conditions: protein: recombinant; tags: N-terminal GST; dsDNA, one strand shown
Chain of ETV1 (P50549 whole entry): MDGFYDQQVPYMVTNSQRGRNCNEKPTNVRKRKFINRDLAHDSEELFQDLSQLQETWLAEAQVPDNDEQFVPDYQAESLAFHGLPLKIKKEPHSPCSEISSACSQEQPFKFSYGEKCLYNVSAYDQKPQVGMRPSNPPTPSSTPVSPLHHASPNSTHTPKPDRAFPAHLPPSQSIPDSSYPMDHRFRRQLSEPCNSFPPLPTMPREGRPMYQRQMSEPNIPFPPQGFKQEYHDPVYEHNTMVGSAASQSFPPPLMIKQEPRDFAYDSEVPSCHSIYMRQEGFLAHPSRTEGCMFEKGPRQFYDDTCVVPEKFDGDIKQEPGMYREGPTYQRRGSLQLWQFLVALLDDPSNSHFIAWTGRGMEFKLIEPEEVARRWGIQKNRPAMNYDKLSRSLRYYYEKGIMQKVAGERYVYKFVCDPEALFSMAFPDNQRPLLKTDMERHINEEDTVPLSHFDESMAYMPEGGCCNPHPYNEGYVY
Method in brief: as §1

[11] = target: T6, ERF (Homo sapiens, UniProt P50548 1-548); conditions: protein: recombinant; tags: N-terminal GST; dsDNA, one strand shown
T6 sequence: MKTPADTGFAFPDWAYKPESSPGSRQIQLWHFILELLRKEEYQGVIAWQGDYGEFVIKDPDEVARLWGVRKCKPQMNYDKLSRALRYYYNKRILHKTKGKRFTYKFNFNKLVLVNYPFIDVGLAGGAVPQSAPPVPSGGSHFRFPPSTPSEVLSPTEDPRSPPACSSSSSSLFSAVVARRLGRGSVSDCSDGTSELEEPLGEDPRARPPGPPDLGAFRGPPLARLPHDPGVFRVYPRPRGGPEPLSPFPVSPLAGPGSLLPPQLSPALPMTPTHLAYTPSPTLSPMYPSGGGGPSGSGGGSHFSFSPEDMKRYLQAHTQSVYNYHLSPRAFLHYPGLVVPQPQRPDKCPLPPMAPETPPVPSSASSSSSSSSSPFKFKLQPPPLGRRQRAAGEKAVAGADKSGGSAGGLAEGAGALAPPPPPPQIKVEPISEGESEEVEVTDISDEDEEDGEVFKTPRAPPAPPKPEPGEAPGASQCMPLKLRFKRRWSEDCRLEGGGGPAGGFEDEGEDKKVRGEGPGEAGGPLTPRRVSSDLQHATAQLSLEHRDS
Method in brief: as §1

[12] = target: T7, ETV3L (Homo sapiens, UniProt Q6ZN32 1-361); conditions: protein: recombinant; tags: N-terminal GST; dsDNA, one strand shown
T7 sequence: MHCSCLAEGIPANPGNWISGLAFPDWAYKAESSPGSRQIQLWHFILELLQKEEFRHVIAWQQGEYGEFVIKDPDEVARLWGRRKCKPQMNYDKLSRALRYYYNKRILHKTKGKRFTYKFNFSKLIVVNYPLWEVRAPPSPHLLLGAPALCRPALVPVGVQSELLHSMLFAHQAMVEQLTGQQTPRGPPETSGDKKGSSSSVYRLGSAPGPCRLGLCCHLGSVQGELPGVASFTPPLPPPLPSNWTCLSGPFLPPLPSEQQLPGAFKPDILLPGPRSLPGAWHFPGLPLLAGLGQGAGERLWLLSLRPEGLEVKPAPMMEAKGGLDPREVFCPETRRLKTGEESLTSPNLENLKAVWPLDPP
Method in brief: as §1

[13] = target: T8, ETS2 (Homo sapiens, UniProt P15036 1-469); conditions: protein: recombinant; tags: N-terminal GST; dsDNA, one strand shown
T8 sequence: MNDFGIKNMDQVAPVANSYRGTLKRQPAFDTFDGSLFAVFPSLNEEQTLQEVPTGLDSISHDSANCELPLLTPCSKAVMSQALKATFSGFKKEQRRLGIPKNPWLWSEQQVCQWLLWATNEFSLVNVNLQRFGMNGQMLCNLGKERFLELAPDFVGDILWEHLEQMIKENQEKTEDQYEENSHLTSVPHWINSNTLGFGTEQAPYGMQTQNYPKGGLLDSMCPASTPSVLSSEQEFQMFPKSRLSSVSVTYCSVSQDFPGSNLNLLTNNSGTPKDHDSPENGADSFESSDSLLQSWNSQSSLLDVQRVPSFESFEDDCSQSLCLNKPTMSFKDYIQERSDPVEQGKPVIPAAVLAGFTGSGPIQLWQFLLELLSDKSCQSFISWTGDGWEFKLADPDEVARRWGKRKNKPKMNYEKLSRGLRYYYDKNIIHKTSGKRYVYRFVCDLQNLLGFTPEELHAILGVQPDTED
Method in brief: as §1

[14] = target: T9, SPDEF (Homo sapiens, UniProt O95238 1-335); conditions: protein: recombinant; tags: N-terminal GST; dsDNA, one strand shown
T9 sequence: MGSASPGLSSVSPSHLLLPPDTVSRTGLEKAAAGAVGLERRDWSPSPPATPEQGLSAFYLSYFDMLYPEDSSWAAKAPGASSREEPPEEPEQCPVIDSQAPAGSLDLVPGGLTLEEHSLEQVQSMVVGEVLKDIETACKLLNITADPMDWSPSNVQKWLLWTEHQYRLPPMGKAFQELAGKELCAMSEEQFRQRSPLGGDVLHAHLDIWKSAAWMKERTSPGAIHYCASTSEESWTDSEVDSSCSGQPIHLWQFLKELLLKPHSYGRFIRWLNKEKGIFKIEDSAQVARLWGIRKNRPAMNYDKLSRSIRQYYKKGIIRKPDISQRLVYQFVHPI
Method in brief: as §1

[15] = target: T10, ETV7 (Homo sapiens, UniProt Q9Y603 1-341); conditions: protein: recombinant; tags: N-terminal GST; dsDNA, one strand shown
T10 sequence: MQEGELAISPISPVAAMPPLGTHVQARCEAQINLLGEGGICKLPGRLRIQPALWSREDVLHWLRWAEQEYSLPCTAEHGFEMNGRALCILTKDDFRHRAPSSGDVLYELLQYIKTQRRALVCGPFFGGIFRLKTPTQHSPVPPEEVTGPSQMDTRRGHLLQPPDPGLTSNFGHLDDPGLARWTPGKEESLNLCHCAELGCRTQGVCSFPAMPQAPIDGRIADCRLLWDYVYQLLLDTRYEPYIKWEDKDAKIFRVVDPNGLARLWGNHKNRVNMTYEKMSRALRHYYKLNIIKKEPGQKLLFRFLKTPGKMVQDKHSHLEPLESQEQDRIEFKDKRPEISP
Method in brief: as §1

[16] = target: T11, ELF5 (Homo sapiens, UniProt Q9UKW6-2 1-255); conditions: protein: recombinant; tags: N-terminal GST; dsDNA, one strand shown
T11 sequence: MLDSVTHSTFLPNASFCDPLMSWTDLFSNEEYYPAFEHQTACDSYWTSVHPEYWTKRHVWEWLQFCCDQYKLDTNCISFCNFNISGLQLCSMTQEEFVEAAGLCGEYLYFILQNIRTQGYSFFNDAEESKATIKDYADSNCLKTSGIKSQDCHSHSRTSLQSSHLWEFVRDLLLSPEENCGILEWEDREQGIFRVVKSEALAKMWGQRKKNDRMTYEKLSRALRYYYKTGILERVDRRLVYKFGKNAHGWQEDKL
Method in brief: as §1

[17] = target: T12, ETV3 (Homo sapiens, UniProt P41162-2 1-143); conditions: protein: recombinant; tags: N-terminal GST; dsDNA, one strand shown
T12 sequence: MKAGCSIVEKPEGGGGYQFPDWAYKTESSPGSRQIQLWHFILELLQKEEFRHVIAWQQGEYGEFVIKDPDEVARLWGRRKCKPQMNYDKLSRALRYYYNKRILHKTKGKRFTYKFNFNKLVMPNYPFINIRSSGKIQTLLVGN
Method in brief: as §1

[18] = target: ETV6 (Homo sapiens, UniProt P41212 1-452); conditions: protein: recombinant; tags: N-terminal GST; dsDNA, one strand shown
Chain of ETV6 (P41212 whole entry): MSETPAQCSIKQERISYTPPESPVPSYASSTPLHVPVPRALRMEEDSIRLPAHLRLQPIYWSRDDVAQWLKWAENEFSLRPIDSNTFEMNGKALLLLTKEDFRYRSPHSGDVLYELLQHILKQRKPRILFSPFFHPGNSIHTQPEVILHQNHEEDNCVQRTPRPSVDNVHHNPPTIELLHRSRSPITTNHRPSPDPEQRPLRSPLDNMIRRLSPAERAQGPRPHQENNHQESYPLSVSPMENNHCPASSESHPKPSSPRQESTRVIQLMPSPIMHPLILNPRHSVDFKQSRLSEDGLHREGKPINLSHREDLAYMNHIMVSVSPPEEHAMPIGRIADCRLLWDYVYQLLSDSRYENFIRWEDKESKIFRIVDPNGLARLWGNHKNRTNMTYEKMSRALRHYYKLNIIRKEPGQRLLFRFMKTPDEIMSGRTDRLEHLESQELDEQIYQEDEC
Method in brief: as §1

In the case of TTGCAT, the binding signal [1] is reported as 1.35 fold enrichment (6-mer frequency, TF over GST control), the binding signal [2] is reported as 1.39 fold enrichment (6-mer frequency, TF over GST control) and the binding signal [3] is reported as 1.3 fold enrichment (6-mer frequency, TF over GST control). For the same sequence, the binding signal [4] was 1.59 fold enrichment (6-mer frequency, TF over GST control), the binding signal [5] was 1.4 fold enrichment (6-mer frequency, TF over GST control) and the binding signal [6] was 1.31 fold enrichment (6-mer frequency, TF over GST control). For the same sequence, the binding signal [7] was 1.53 fold enrichment (6-mer frequency, TF over GST control), the binding signal [8] was 1.38 fold enrichment (6-mer frequency, TF over GST control) and the binding signal [9] was 1.33 fold enrichment (6-mer frequency, TF over GST control). For the same sequence, the binding signal [10] was 1.5 fold enrichment (6-mer frequency, TF over GST control), the binding signal [11] was 1.37 fold enrichment (6-mer frequency, TF over GST control) and the binding signal [12] was 1.56 fold enrichment (6-mer frequency, TF over GST control). The binding signal [13] was 1.42 fold enrichment (6-mer frequency, TF over GST control), the binding signal [14] was 1.51 fold enrichment (6-mer frequency, TF over GST control) and the binding signal [15] was 1.35 fold enrichment (6-mer frequency, TF over GST control). For the same sequence, the binding signal [16] was 1.4 fold enrichment (6-mer frequency, TF over GST control), the binding signal [17] was 1.49 fold enrichment (6-mer frequency, TF over GST control) and the binding signal [18] was 1.38 fold enrichment (6-mer frequency, TF over GST control).

— paper PMC7862700, “An all-to-all approach to the identification of sequence-specific readers for epigenetic DNA modifications on cytosine”
